± gives the standard deviation of the averaged measurements. The full ranking holds about 33,000 sequences; the median of “E-score (rank enrichment, -0.5 to 0.5)” is about -0.0028, and the highest 2% start at about 0.23. Shown is part of a subset that was picked to be rich in the highest values.
The sequences below were run on 2Sb-muMax20 (muMax20 with two 1,3-bis(methyl)benzene Cys staples, A13C/A17C and Q88C/A92C, C-terminal Lys) (assay: PBM 8-mer E-score (E-score (rank enrichment, -0.5 to 0.5)); higher = stronger preferential binding).
Procedure: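 Protein binding microarray (universal PBM chip covering all 10-mers in fixed probe flanks) with chemically synthesized human Max(13-93) bHLH-LZ analogs (not full-length Max) bearing noncanonical residues (hArg, Tha, Aib, Nle at 65) and aromatic Cys staples. Read-out per 8-mer (and its reverse complement): E-score (rank-based enrichment, -0.5 to 0.5) and Z-score of median probe intensity.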

| Sequence | PBM 8-mer E-score |
| --- | --- |
| CTGCAATA | 0.0131 ± 0.065 |
| CCCCGTCA | 0.0912 ± 0.04 |
| TACACACA | 0.00095 ± 0.038 |
| GCACACAC | -0.0369 ± 0.062 |
| ATCATGAA | 0.1293 ± 0.00082 |
| CCCGCCCC | 0.241 ± 0.1 |
| ATAAAGTA | 0.166 ± 0.053 |
| ACCCACCC | 0.417 ± 0.02 |
| CCGTGCAC | 0.126 ± 0.009 |
| AGTATAAG | 0.272 ± 0.011 |
| AACAGTCC | -0.0613 ± 0.014 |
| GATGCGTA | 0.126 ± 0.054 |
| AATTAAAG | 0.133 ± 0.025 |
| ATCCCCCA | -0.171 ± 0.032 |
| ATATAATA | 0.274 ± 0.044 |
| CTCTAATA | 0.0986 ± 0.022 |
| ATTCAGAG | -0.21 ± 0.046 |
| AACTTGGG | 0.304 ± 0.015 |
| CCGCGTAC | -0.0836 ± 0.06 |
| ACCTTTAT | 0.02821 ± 0.00021 |
| AGCAGTTC | 0.00143 ± 0.078 |
| ACATGTGA | 0.308 ± 0.033 |

| Sequence | PBM 8-mer E-score |
| --- | --- |
| CCCCTAAA | 0.0345 ± 0.052 |
| ATCAGAAT | -0.0334 ± 0.0022 |
| ACCCAAGG | 0.0572 ± 0.07 |
| CTACCCCC | -0.0941 ± 0.072 |
| AATATTAC | 0.26 ± 0.0093 |
| AACGAGTG | -0.131 ± 0.02 |
| AGGTGGGA | 0.13 ± 0.12 |
| ATTTTACG | 0.126 ± 0.054 |
| AAACTAGA | 0.08188 ± 0.00023 |
| AATTAAAT | 0.235 ± 0.011 |
| AGGTACAA | 0.0983 ± 0.038 |
| CATAGATA | 0.277 ± 0.041 |
| AATGGTAT | 0.157 ± 0.044 |
| CACGTGGG | 0.438 ± 0.0088 |
| AACAATGG | 0.0925 ± 0.024 |
| CAAGAAGA | 0.0996 ± 0.012 |
| GATTAATA | 0.258 ± 0.041 |
| AATTTATA | 0.248 ± 0.02 |
| AGTAATAC | -0.0436 ± 0.038 |
| ATGAAATC | 0.137 ± 0.039 |
| CTTCTCGC | 0.0717 ± 0.022 |
| ATGAATGA | 0.181 ± 0.035 |

| Sequence | PBM 8-mer E-score |
| --- | --- |
| CCACCCAA | 0.128 ± 0.049 |
| CAACGATA | 0.0514 ± 0.023 |
| CCTATATC | 0.0672 ± 0.019 |
| GCATAACC | 0.0156 ± 0.029 |
| ACCCACCA | 0.274 ± 0.027 |
| ACTACATA | 0.239 ± 0.06 |
| GGATGCCA | -0.0771 ± 0.0063 |
| AAATATTC | 0.124 ± 0.084 |
| GAAAACGA | -0.0116 ± 0.016 |
| GCCCGCCC | 0.108 ± 0.057 |
| ACTGGCAC | -0.112 ± 0.0073 |
| ATACTTTA | 0.254 ± 0.079 |
| ATCACAAA | 0.187 ± 0.032 |
| AGGCATAG | 0.017 ± 0.038 |
| AGGTATAA | 0.147 ± 0.0065 |
| CACATACA | 0.0172 ± 0.022 |
| GACATAGA | -0.0561 ± 0.027 |
| CGTACAAG | -0.0151 ± 0.087 |
| AAATAATA | 0.149 ± 0.025 |
| CCCATTGA | 0.02 ± 0.063 |
| GATACTCC | -0.0231 ± 0.06 |
| AGAGAAGG | -0.029 ± 0.046 |

| Sequence | PBM 8-mer E-score |
| --- | --- |
| CATACAAG | 0.0617 ± 0.023 |
| AATTTGGG | 0.29 ± 0.015 |
| ATGTATTA | 0.216 ± 0.018 |
| CCATATGG | 0.322 ± 0.0072 |
| CAGCCTCG | -0.0714 ± 0.034 |
| AACATATC | 0.124 ± 0.0061 |
| ACAATAAC | 0.18 ± 0.04 |
| AGTGCGAC | -0.0265 ± 0.057 |
| AGTATTAC | 0.236 ± 0.075 |
| CATGTCGA | -0.00545 ± 0.041 |
| ATCTAGTA | -0.0228 ± 0.022 |
| AAAGTGCA | 0.0798 ± 0.0049 |
| GGTTTATA | 0.047 ± 0.079 |
| GCAGGTGA | -0.000525 ± 0.049 |
| ATACAAAT | 0.148 ± 0.12 |
| ATGCCGAC | -0.112 ± 0.0097 |
| AACTAATA | 0.263 ± 0.029 |
| AGGGGTTA | 0.135 ± 0.04 |
| ATTGGGAA | 0.192 ± 0.0077 |
| GTGCATCA | 0.0577 ± 0.073 |
| AATGCATC | 0.174 ± 0.028 |
| ATTACAGG | 0.286 ± 0.0044 |

| Sequence | PBM 8-mer E-score |
| --- | --- |
| ATTCCTCC | 0.129 ± 0.052 |
| GTGTTTTA | 0.098 ± 0.036 |
| CCACCCAC | 0.239 ± 0.045 |
| GGCATCAC | 0.0631 ± 0.11 |
| TAAAGCAA | 0.2878 ± 0.0008 |
| CATGTGCC | 0.161 ± 0.0077 |
| AAATTGCA | 0.0694 ± 0.01 |
| CCTTACTA | 0.0233 ± 0.037 |
| ACATGTTC | 0.144 ± 0.088 |
| GGGATCCC | -0.2 ± 0.043 |
| ATATTCAA | 0.171 ± 0.023 |
| TGAAACAA | 0.261 ± 0.053 |
| CCGATCGG | -0.289 ± 0.039 |
| AACCTTGT | -0.108 ± 0.054 |
| CGGATTCC | -0.0954 ± 0.031 |
| CCCGTGCG | -0.206 ± 0.01 |
| CGACTCAC | -0.236 ± 0.04 |
| CACACCTG | -0.176 ± 0.087 |
| ATCCACCG | -0.1554 ± 0.001 |
| AACTTCAA | 0.00863 ± 0.015 |
| ACTTCTTA | 0.125 ± 0.057 |
| AACATAAT | 0.297 ± 0.014 |

From the supplement of paper PMC12636033
